PubChem BioAssay AID652126 (The Scripps Research Institute Molecular Screening Center, 2013)
Among all 370,000 compounds or so, about 3,700 (1%) were called active. The entries come from a sample that favours actives as a whole. Values without a mark were called inactive.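 How the source made its calls: active means activation above the mean over all tested compounds plus 3 SD (cut at about 0.9% in these data); inactive means the rest.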

Each compound was assayed on Nuclear hormone receptor DAF-12 (Strongyloides stercoralis) (assay: ssDAF-12 driven luciferase reporter activation – cell-based, luminescence, HEK293, GRIP1 co-expression, lit1-tk-luc, primary screen (AID 652126;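 further: 0% = DMSO-only wells and 100% = 3 µM delta7-dafachronic acid wells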)). Conditions: HEK293 ssDAF-12/GRIP1 lit1-tk-luc reporter, at 6.8 µM, active compounds read high, % of 3 µM dafachronic acid response.

Row | SMILES | activation
1 | O=C(O)c1ccc(N/N=C/c2cn(-c3ccccc3)nc2-c2cccs2)cc1 | 1.45% (active)
2 | Fc1ccc2nc(Nc3nc4c(s3)CCCC4)sc2c1 | 1.92% (active)
3 | COc1ccccc1NC(=O)c1c(Br)cnn1C | -1.57%
4 | O=C(Nc1ccccc1F)c1ccc2c(c1)OCO2 | 1.22% (active)
5 | CC(NCc1ccco1)C(=O)N1CCCCC1 (stereo not drawn) | -1.35%
6 | O=C(NC(=O)c1ccccc1)Nc1ccccc1O | 2.39% (active)
7 | CCOC(=O)N1CCC(N2Cc3cccc(C(=O)Nc4ccc(S(=O)(=O)N(CC)CC)cc4)c3C2=O)CC1 | -1.26%
8 | Cc1cc(N)n2nc(-c3ccc(C(C)(C)C)cc3)cc2n1 | 2.97% (active)
9 | CCOc1ccc(NC(=O)c2ccc(CSc3nnnn3C)cc2)cc1 | -1.09%
10 | CC(C)CSc1nnc(-c2cccnc2)n1Cc1ccccc1 | -1.35%
11 | Cc1ccc2nc(SCc3nnc(-c4ccccc4[N+](=O)[O-])o3)c(C#N)cc2c1 | -1.27%
12 | c1csc(-c2nnc(SCc3nc4ccccc4[nH]3)o2)c1 | -0.86%
13 | Cc1cccc(-n2c(O)c(C=Nc3ccccc3N)c(=O)[nH]c2=O)c1 | 1.8% (active)
14 | CCN(CC)S(=O)(=O)c1ccc(NC(=O)c2cccnc2Cl)c(NC(=O)c2cccnc2Cl)c1 | -0.9%
15 | Cc1cc(Br)cn2c(Cc3ccccc3C(F)(F)F)c(C3CCCCC3)nc12 | -0.29%
16 | CCOC(=O)CSc1ncc(-c2cccc(Cl)c2)cn1 | -1.41%
17 | Cc1c(NC(=O)CN(C)CC(=O)Nc2ccc(F)c(F)c2F)c(=O)n(-c2ccccc2)n1C | -0.43%
18 | COCC(=O)N1CCc2ccc(NC(=O)c3ccccc3Cl)cc2C1 | -1.31%
19 | O=C(c1cccc(C(F)(F)F)c1)N1CC[C@H]2[C@H](CCCN2Cc2cc(F)cc(F)c2)C1 | -1.1%
20 | O=C(Nc1ccccc1)Nc1nc2ccccc2s1 | 2.17% (active)
21 | COc1ccc(C(=O)NC2=NCCS2)c(OC)c1 | 1.63% (active)
22 | CC(=O)c1ccc(NC(=O)c2cc(-c3cccs3)on2)cc1 | -0.86%

Row | SMILES | activation
23 | OC(COc1ccc2ccccc2c1)Cn1cncn1 (stereo not drawn) | -0.42%
24 | COc1ccc(NC(=S)N2N=CCC2c2ccccc2)cc1 (stereo not drawn) | 0.28%
25 | CC(C)N1CCCCC(NC(=O)c2ccc3ccccc3c2)C1=O (stereo not drawn) | -0.75%
26 | C[C@@H](NC(=O)c1ccccc1OCC(=O)Nc1ccc(I)cc1)C(=O)N(C)Cc1ccccc1 | -1.27%
27 | O=S(=O)(NC1CCCCC1)c1ccc(F)c2ccccc12 | -1.61%
28 | CC(=O)OCCN1CCCC12CCC(c1ccccc1)CC2 (stereo not drawn) | -0.84%
29 | COc1cccc(NC(=O)c2cc(S(=O)(=O)N3CCc4ccccc43)cn2C)c1 | -1.71%
30 | COCc1ccc(C(=O)N2CCc3c([nH]c4ccccc34)C2c2ccccn2)s1 (stereo not drawn) | -2.05%
31 | S=C1NC(c2ccccc2)=NCN1c1ccc(Br)cc1 | -0.91%
32 | C=CS(=O)(=O)N(Cc1nnn(Cc2ccccc2)c1Br)[C@H](C(=O)OC)C(C)C | -1.75%
33 | O=C1CC(c2ccc3c(c2)OCO3)N=C2N(CC3CC3)C/C(=C/c3ccccc3)N12 (stereo not drawn) | -1.93%
34 | O=C(/C=C/Nc1ccc(S(=O)(=O)Nc2cnc3ccccc3n2)cc1)c1cccnc1 | -0.79%
35 | Cc1ccc(-c2nc3c(C)cc(Br)cn3c2Cc2ccccc2)cc1 | -0.47%
36 | COC(=O)[C@]12C[C@H](CC(=O)N3CCOCC3)C(=O)N(Cc3ccc(Cl)cc3Cl)C1=C[C@H](C(C)C)O[C@@H]2C1CC1 | -0.42%
37 | Cc1ccnc(Nc2nc3ccccc3s2)n1 | 1.25% (active)
38 | N#CC(=C1SC=CS1)c1nc(-c2ccccc2)cs1 | 0.19%
39 | CS(=O)(=O)c1ccccc1C(=O)Nc1ccc2sccc2c1 | -1.02%
40 | C=CCn1c(SCC(=O)/C(C#N)=C(\C)N)nc2sc(C)c(C)c2c1=O | -1.37%
41 | COC(=O)c1sccc1N/N=C(\C)c1ccc(F)c(Cl)c1 | -1%
42 | Cc1cc(C)cc(NC(=O)N2CCC(N(C)CCC(C)C)CC2)c1 | -1.43%
43 | COc1ccc(C(=O)CC(=O)c2ccc(C)cc2)c(O)c1 | -1.3%
44 | O=C(CN1C(=O)CCS(=O)(=O)c2ccccc21)NCc1ccc(F)cc1 | -1.14%

Row | SMILES | activation
45 | CC(C)(O)C#Cc1ccc(C(=O)N2CCC(C(N)=O)(N3CCCCC3)CC2)cc1 | 1.03% (active)
46 | CCCCNC(=O)C[C@H]1C[C@@]2(C(=O)OC)C(=C[C@H](COCc3ccccc3)O[C@@H]2C)N(Cc2ccc(Cl)cc2Cl)C1=O | -1.35%
47 | O=C(CSc1nc2c(c(=O)[nH]1)CCCC2)N1CCCCC1 | -1.67%
48 | CCOc1ccc(CCNC(=O)C2=C(C)C(=O)OC23CCC(C)CC3)cc1OCC (stereo not drawn) | -0.29%
49 | COc1ccc(C(=O)OCCN2CCN(C3CN(Cc4cn(Cc5ccccc5F)nn4)S(=O)(=O)C3)CC2)cc1OC (stereo not drawn) | -1.83%
50 | Cc1ccc(C(=O)C2CCN(CC(=O)NCCC(C)C)CC2)cc1 | -1.67%
51 | COC(=O)c1sccc1NC(=O)CCC1CCCC1 | -0.73%
52 | O=C(Nc1cc(F)cc(F)c1)OC1CCC12CCC(c1ccccc1)CC2 (stereo not drawn) | -1.11%
53 | CCOC(=O)[C@]12CCCCC/C=C\1N(Cc1ccc(OC)cc1)C(=O)[C@H]2CC(=O)NCCCN1CCCC1=O | -0.74%
54 | COc1ccc2c(C(=O)c3ccc(C)cc3)n(CCC(N)=O)[n+]([O-])c2c1 | 0.92% (active)
55 | Cn1c(=O)[nH]c(=O)c2c1nc(CN1CCN(c3ccccc3F)CC1)n2CCc1ccccc1 | -1.22%
56 | CC(=O)c1cc(C#N)c(SCC(=O)Nc2nccs2)nc1C | -0.91%
57 | CC(NC(=O)COC(=O)c1ccc2ccccc2n1)c1ccccc1 (stereo not drawn) | -0.49%
58 | CC(NC(=O)c1ccccc1SCC(=O)N1CCCC1)c1ccccc1 (stereo not drawn) | -0.47%
59 | Cc1cccc(NC(=O)/C=C/c2ccc3c(c2)OCO3)n1 | 1.53% (active)
60 | CCc1ccc(NC(=O)N2CCc3ccccc3C2)cc1 | 1.53% (active)
61 | COc1ccccc1CNS(=O)(=O)c1cc(C(=O)NCc2ccccn2)c(Cl)cc1Cl | -1.13%
62 | CCC(NC(=O)C1C2C=CC3(CN(Cc4ccccc4)C(=O)C13)O2)c1ccccc1 (stereo not drawn) | -1.54%
63 | CN(Cc1nc2ccccc2s1)C(=O)c1ccc(F)cc1 | 1.11% (active)
64 | O=C(Nc1cccc(Cl)c1)OC1CC2CC1[C@H]1CCCCN1[C@H]2Cc1ccccc1 (stereo partly drawn) | -1.06%
65 | CCC(=O)N1CCC(C(N)=O)(N2CCCCC2)CC1 | -1.29%
66 | O=C(C1CCN(C2CCN(Cc3cccc4c3OCO4)CC2)CC1)N1CCOCC1 | -0.29%

Row | SMILES | activation
67 | CCCOc1ccc(NC(=O)CC2C(=O)N(C)C(=S)N2Cc2ccc3c(c2)OCO3)cc1 (stereo not drawn) | -1.45%
68 | CCCC1CCC2(CCCN2CCOC(=O)NCc2ccccc2)CC1 (stereo not drawn) | -2.14%
69 | O=C(CN1CCC(NC(=O)NCc2ccccc2)CC1)Nc1ccc2c(c1)OCCO2 | -1.37%
70 | CNC(=O)COc1ccc(S(=O)(=O)Nc2ccccc2)cc1 | -0.41%
71 | Cc1cc(C)n2ncc(C(=O)Nc3ccc4c(c3)OCCO4)c2n1 | -1.35%
72 | COc1ccc2c(C(C)c3ccc(N)cc3)cn(C)c2c1 (stereo not drawn) | -0.41%
73 | COc1ccc(CNC(=O)COc2ccccc2C(=O)c2cnn(-c3ccccc3)c2)cc1OC | -0.31%
74 | c1cnc(N2CCN(c3ccc4ccccc4n3)CC2)nc1 | 1.77% (active)
75 | O=C(CN1C(=O)C2C3C=CC(C3)C2C1=O)Nc1nc(-c2ccccn2)cs1 (stereo not drawn) | 0.32%
76 | C[C@H](C(=O)N(C)c1ccccc1)[C@@H](O)c1ccc(Cl)cc1 | -1.24%
77 | N#Cc1ccc(OC[C@@H](O)CN2CCC(C(O)(c3ccccc3)c3ccccc3)CC2)c(F)c1 | -1.58%
78 | Cc1ccc(OCc2nnc(SC3CCc4ccccc4C3=O)n2C)cc1 (stereo not drawn) | -0.36%
79 | O=C(NC1CCC1)c1ccc(C#CC2CC2)cn1 | 0.89%
80 | COc1ccc(NC(=O)CC2C(=O)OCC3CCCCN32)cc1Cl (stereo not drawn) | -1.7%
81 | C=CCN1C(=O)[C@@H](CC(=O)NCCCCc2ccccc2)[C@]2(C(=O)OCC)CCCCC/C=C/12 | -1.06%
82 | COc1ccc(-c2cc(-c3nnc(SCc4ccc([N+](=O)[O-])cc4)n3N)[nH]n2)cc1 | -0.73%
83 | Cc1ccccc1CN1CCCCC(NC(=O)c2cccc(C#N)c2)C1=O (stereo not drawn) | -1.04%
84 | Cn1c(=O)c(C(=O)Nc2ncccn2)c(O)c2ccccc21 | 2.21% (active)
85 | CCc1cc(C(c2ccccc2OC)N2CCOCC2)c(NC(=O)c2ccccc2)s1 (stereo not drawn) | -1.1%
86 | NC(=O)c1c(NC(=O)c2ccccc2)sc2c1CCCC2 | 2.15% (active)
87 | COC(=O)c1ccc(NC(=S)Nc2cccc(C)n2)cc1 | -0.35%
88 | CN(C)c1cc(N)c2ccccc2n1 (tested in a mixture with another compound) | -0.25%
